Screening data as filed in PubChem.
Nrf2 block: inhibitors of Nrf2 signaling. 360,000 tested, 2.1% active. Potency, µM (series often up to 46 µM), inactives show at the highest dose activity change, negative = inhibition, most hits filed as inhibitors. A549 ARE-Fluc reporter, luciferase luminescence, 18-24 h; also: % is scaled to controls: 0 for no effect and ±100 for the full control effect; nearly all actives have a fitted effect of over 60% in size
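Quantitative HTS in A549 cells stably bearing an antioxidant response element-firefly luciferase construct. Inhibition of Nrf2-driven transcription was scored by luminescence after 18-24 h of compound exposure at 37 °C.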
S2 tox: viability counter-screen for ATXN expression inhibitors | S2 cells (HEK-293 line with an ATXN2-luciferase reporter) viability, CellTiter-Fluor protease fluorescence, 24 h | Potency, µM (highest dose often 56.7 µM), usual class: cytotoxic | 400,000 tested, 0.49% active | AID 651635; also: nearly all actives have a fitted effect of over 40% in size
A549 viability: kills or reduces viability of A549 cells in Nrf2 counter-screen. A549 ARE-Fluc cells, CellTiter-Fluor viability, 18-24 h. Potency, µM (titrated, usually from 46 µM), for inactives: top-dose activity change, negative = cytotoxicity, hits mostly inhibitors. 390,000 tested, 0.16% active; also: % is scaled to controls: 0 for no effect and ±100 for the full control effect
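Cytotoxicity counterscreen: CellTiter-Fluor fluorescence was measured in A549 ARE_Fluc cells after 18-24 h of compound exposure in a concentration series. The subsequent BugLite luminescent read reports ARE-luciferase activity.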
HepG2 viability: kills HepG2 cells in TGF-b inhibitor counter-screen; HepG2 CAGA-GFP viability, ATP luminescence, 18 h; Potency, µM (titrated, usually from 46.1 µM), inactives show at the highest dose activity change, negative = cytotoxicity, hits mostly cytotoxic; 410,000 tested, 0.76% active
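HepG2 CAGA-GFP cells (1000/well, DMEM with 1% FBS) received compound, then TGF-beta at 500 pg/mL final, and were incubated 18 hours at 37 degrees C. Viability was read by CellTiter-Glo luminescence. Media-only wells were set as complete cell-killing and DMSO as no toxicity.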
TGFb SMAD3 inh: inhibitors of TGF-b signaling | HepG2 CAGA-GFP TGF-b/SMAD3 reporter, GFP fluorescence, 18 h; TGF-beta stimulated, 500 pg/mL final | Potency, µM (highest dose often 46.1 µM), without a hit: top-dose activity, negative = inhibition, most hits filed as inhibitors | 410,000 tested, 1.2% active | AID 588855; also: % is scaled to controls: 0 for no effect and ±100 for the full control effect; nearly all actives have a fitted effect of over 65% in size
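Per well, imaged GFP fluorescence of HEPG2 CAGA-GFP cells gives the signal; cells get compound, then TGF-beta (500 pg/mL final), 18 h at 37 degrees C; %Activity versus -TGF-beta and +DMSO controls.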
ATXN2 expr inh: inhibitors of ATXN2 expression. HEK-293 ATXN2-luciferase reporter, luminescence, 24 h. Potency, µM (top dose mostly 57 µM), without a hit: top-dose activity change, negative = inhibition, hits mostly inhibitors. 360,000 tested, 0.72% active. AID 1745845; also: % is scaled to controls: 0 for no effect and ±100 for the full control effect; nearly all actives have a fitted effect of over 55% in size
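qHTS (up to 57 uM final) was run with 24 h compound exposure of reporter cells at 37 °C. Each well was multiplexed: SteadyGlo luminescence measured ATXN2-luciferase expression after a fluorogenic Gly-Phe-AFC viability readout (25 uM final).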
The depositor's hits bear a star; i = inactive; u = inconclusive; x = not tested or not shown; [ ] = remark or other dose. Most compounds without a hit are left out; they make up all but 3.8% or so of the library. Calls follow the shape of the dose curve; as a rule, active = well fitted curve in the direction sought with a large enough effect; inconclusive = small, poorly fitted or top-dose-only effect, or another doubt; inactive = no such curve, though single readings can be large; an effect the other way counts as inactive or inconclusive. Potency is read from the fitted curve at half-maximal effect.

SMILES	Nrf2 block	S2 tox	A549 viability	HepG2 viability	TGFb SMAD3 inh	ATXN2 expr inh
CCCS(=O)(=O)c1c(S(=O)(=O)CCC)c2c(C)cccn2c1C(=O)N/N=C/c1cc(O)cc(O)c1	u	i	4%	-12%	-15%	7.9µM*
COc1cc(OCc2ccccc2)c(C(=O)/C=C/c2ccc3c(c2)OCO3)c(OC)c1OC	21µM*	i	0%	-9%	-4%	u
Cc1ccn2c(Nc3ccccc3)c(-c3ccccn3)nc2c1	26µM*	i	u	-1%	-13%	u
c1cc2c3c(c1)CCCN3CCC2	x	x	x	1%	-8%	x
COc1ccc(NC(=O)c2cn3c4c(ccc(Cl)c4c2=O)OC(C)C3)cc1OC (centres undefined)	u	i	14%	-2%	0%	-3%
CCCC1=Nc2cc(C(=O)NCc3ccccc3)ccc2Sc2ccccc21	-22%	x	-10%	8%	u	x
O=C(O)CC(Cc1ccccc1)c1ccc2c(c1)OCO2 (centres undefined)	u	i	-1%	-27%	-2%	-3%
COCCNC(=O)CCn1c(=O)c2cc(OC)c(OC)cc2n(CC(=O)Nc2ccc(F)c(Cl)c2)c1=O	2%[9.27 µM]	i	2%	-20%	-12%	4%
Cc1ccc(NC(C)c2cc(Cl)ccc2O)cc1 (centres undefined)	-6%	i	-4%	11µM*	0%	-3%
Cc1ccc(-n2nc3c(N4CCC(C(=O)NC(C)c5ccccc5)CC4)nnc(C)c3c2C)cc1 (centres undefined)	u	u	u	11µM*	8.9µM*	0%
COc1ccc(NC(=O)Nc2ccc3c(c2)OCO3)c(C)c1	-3%	i	-14%	0%	3%	2%
COc1cccc(/C=N/NC(=O)c2cnccn2)c1OC	0%	i	-3%	13µM*	0%	14%
CC(C)Sc1ncc(Cl)c(C(=O)Nc2ccc(S(=O)(=O)N3CCCCC3C)cc2)n1 (centres undefined)	-8%	i	1%	-5%	-10%	-4%
O=C1C=CC(=O)N1CCCCCCCCCCN1C(=O)C=CC1=O	26µM*	8.9µM*	u	-28%	13µM*	10µM*
CCCN(Cc1cccs1)C(=O)Nc1ccc(Br)c(C)c1	0%	x	2%	-28%	11µM*	x
NNC(=O)c1cc(-c2cccs2)nc2ccccc12	u	i	26%	-15%	10%	x
O=C(c1ccc(CNS(=O)(=O)c2ccc(Br)cc2)cc1)N1CCCCCC1	-17%	i	-8%	-9%	u	-14%
Cc1ccccc1CC1(CO)CCCN(C(=O)c2ccccc2Cl)C1 (centres undefined)	-14%	i	0%	-13%	-7%	17%
COc1ccc(C)cc1NC(=O)C(Sc1nnc2ccccn12)c1ccccc1 (centres undefined)	-5%	i	5%	-2%	-17%	8%
N#CCC(=O)N/N=C/c1ccc(Cl)cc1	7%	i	6%	37%	21%	14%
CCc1nc2cccnc2n1-c1ccc(CC(=O)O)cc1	-12%	i	3%	5%	2%	-2%
COc1cccc(-c2cccc(NC(=O)C3CCN(Cc4cnn(C)c4)CC3)c2)c1	14%	i	-1%	1%	-1%	-2%
Cc1ccccc1Cn1nc(C)c(NC(=O)c2noc3c2CC(C(C)(C)C)CC3)c1C (centres undefined)	8.2µM*	i	-6%	3%	u	-14%
Cc1nc(N2CCCCC2)sc1C(=O)c1ccc(SCCO)c([N+](=O)[O-])c1	21µM*	i	u	-6%	0%	-9%
COc1cc(OC)cc(C(=O)O/N=C(\N)c2ccccn2)c1	u	i	-19%	-4%	3%	x
SMILES	Nrf2 block	S2 tox	A549 viability	HepG2 viability	TGFb SMAD3 inh	ATXN2 expr inh
Cc1cccc(N2CCN(C(=O)c3ccc(NC(=O)CC4SC(N5CCCC5)=NC4=O)cc3)CC2)c1C (centres undefined)	u	i	2%	1%	u	-14%
Cc1c(C)c(C)c(/C=C/c2ccnc3ccccc23)c(C)c1C	x	x	x	-39%	-15%	x
CSc1nn(Cc2cccc(F)c2)c(N(C(C)=O)C(C)=O)c1S(=O)(=O)c1ccccc1	-12%	18µM*	-12%	-52%	u	u
O=S(=O)(c1ccc(-c2csc(-c3cccnc3)n2)cc1)N1CCCC1	u	i	-10%	-1%	-4%	-31%
CCOC(=O)c1cc(-c2ccccc2)n(CCC(=O)Nc2ccc(Cl)c(C(F)(F)F)c2)c1C	x	x	u	11µM*	3.5µM*	x
CC(=O)Nc1cccc(-c2ccnc3c2CC(C)(C(=O)Nc2cccc(OC(F)(F)F)c2)O3)c1 (centres undefined)	x	u	x	-51%	14µM*	u
Cc1ccc(C(=O)N[C@H](C(=O)N2CCN(c3ccccc3F)CC2)C(C)C)cc1	-15%	u	-10%	-3%	-24%	-21%
CC[C@H](C)[C@@H]1NC(=O)[C@@H](CC(C)C)NC(=O)[C@H](C(C)C)NC(=O)[C@H]2CSSC[C@H](NC1=O)C(=O)N2	x	u	x	1.1µM*	1.3µM*	0.79µM*
CCC(C)Sc1cc(-c2nc3ccccn3c2NC2CCCCC2)ccc1OC (centres undefined)	u	32µM*	u	-117%	u	u
O=C(NCCc1csc2nc(-c3ccc(F)cc3)nn12)c1cccc(C(F)(F)F)c1	x	u	-23%	-25%	-20%	-39%
O=C(N[C@@H]1C/C=C\C[C@H](CC(=O)N(CCO)Cc2ccccc2)C(=O)NC[C@@H](c2ccccc2)OC1=O)OCC1c2ccccc2-c2ccccc21	u	u	-20%	-66%	7.9µM*	0%
CCc1ccc(-n2c(SCc3cccc(F)c3)nc3[nH]ncc3c2=O)cc1	x	u	1%	20µM*	u	u
COc1cccc(NC(=O)Cn2c(=O)n(CCc3cccc(C)c3)c(=O)c3ccccc32)c1	-4%	i	2%	-31%	u	-4%
CCCCCCCCCCCCCCCC[n+]1ccc(/C=C/c2c(C)[nH]c3ccccc23)cc1	x	x	x	-90%	u	x
CC(=O)c1ccc(N2CCN(C(=O)CCCc3nc4ccccc4s3)CC2)cc1	15µM*	i	3%	-45%	-26%	-29%
COc1ccc(C)cc1NS(=O)(=O)c1ccc2c3c(cccc13)C(=O)N2	u	u	u	-61%	u	28µM*
CC(=O)c1ccc2c(c1)N(Cc1ccccc1Cl)C(=O)C(C)S2 (centres undefined)	x	u	x	-18%	-12%	-18%
Cc1ccc(S(=O)(=O)N(C)c2ccc(C(=O)N3CCCCC3)cc2)cc1	u	x	-13%	-3%	u	x
COc1ccc(Br)cc1CN(C)CC(=O)Nc1c(Cl)ccc(C)c1Cl	18µM*	i	u	-2%	-9%	-19%
CN1CCN(C(=O)CCCN2C(=O)/C(=C/c3cccc(Br)c3)SC2=S)CC1	u	11µM*	u	-27%	u	u
